Records with an inconclusive call do not appear. Activity calls are given as the source filed them. Calls follow the shape of the dose curve; as a rule, active = well fitted curve in the direction sought with a large enough effect; inconclusive = small, poorly fitted or top-dose-only effect, or effect the other way, or another doubt; inactive = no such curve, though single readings can be large or run the other way.

Alpha-galactosidase A (Homo sapiens), sequence (P06280 32-429 limits assumed): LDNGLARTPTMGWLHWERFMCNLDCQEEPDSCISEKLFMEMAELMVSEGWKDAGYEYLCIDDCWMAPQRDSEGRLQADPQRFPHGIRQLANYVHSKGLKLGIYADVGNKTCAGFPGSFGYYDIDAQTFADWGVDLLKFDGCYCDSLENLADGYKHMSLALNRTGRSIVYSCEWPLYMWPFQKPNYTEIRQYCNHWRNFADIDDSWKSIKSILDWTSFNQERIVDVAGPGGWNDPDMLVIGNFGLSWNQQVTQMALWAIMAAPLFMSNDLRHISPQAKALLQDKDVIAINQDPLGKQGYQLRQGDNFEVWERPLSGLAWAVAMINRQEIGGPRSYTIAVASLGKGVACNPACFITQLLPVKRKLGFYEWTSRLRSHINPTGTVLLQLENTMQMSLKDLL

The test addresses Alpha-galactosidase A (Homo sapiens) (UniProt P06280). Briefly: Confirmation of Inhibitors of Human alpha-Galactosidase Using Spleen Homogenate. To be noted: alpha-galactosidase enzyme activity; series mostly up to 56.2 µM. The essentials:
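AC50 values come from Hill-equation fits of normalised 4-methylumbelliferone fluorescence (365/440 nm, read after NaOH/glycine stop). Enzyme source: spleen homogenate; substrate 1 mM final; pH 5.0 citrate buffer; 40 min at 37C; compound titration 0.5 nM–58 uM.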
Consider `CCC1OC23CCCCC2C(C#N)(C(=N)O3)C1(C#N)C#N` (stereo unspecified), for which the compound was called inactive.
The entry for `Cc1cc(NC(=O)C(C)(C)C)cc(-c2nc3ncccc3o2)c1O` is “inactive”; for `O=C(NCC1CCOCC1)c1ccc2nc(Cc3cccc(Cl)c3)oc2c1` it is “inactive”.
As for `O=S(=O)(c1ccc(F)cc1)N1CCOCC1`, the compound was classed as inactive.
For the compound `O=S(=O)(c1cccc(Br)c1)N1CCOCC1`, the result was inactive.
Consider `COc1ccc(Cc2nnc(NC(=O)CSc3ccc(Cl)cc3)s2)cc1`, for which the compound was classed as inactive.
In the case of `Cc1nnc(SCC(=O)Nc2nsc(-c3ccc(C(C)(C)C)cc3)n2)s1`, the compound was called inactive.
Turning to `Nc1ccccc1S(=O)(=O)N1CCOCC1`, the call was inactive.
Under `COc1cc(C2c3cc4c(cc3C(OC3OC5COC(C)O[C@@H]5C(O)C3O)C3COC(=O)C23)OCO4)cc(OC)c1O` (stereo partly specified) stands “inactive”.
With `O=c1oc2ccc3ccccc3c2cc1-c1nc2c(s1)CCc1ccccc1-2`, the result was inactive.
The entry for `Cn1c(-c2ccco2)nc2cc3ccccc3cc21` is “inactive”.
Regarding `CCCN1CNc2c(c(=O)[nH]c(=S)n2CCc2ccc(OC)c(OC)c2)C1`, the compound was called inactive.
`OCC(O)C1OC(Nc2ccc(Cl)cc2)C(O)C1O` (stereo unspecified): the compound was called inactive.
In the case of `CSc1ccccc1NC(=O)CN(C)CC(=O)NCc1ccccc1`, the compound was classed as inactive.
Under `COC(=O)c1ccc(CSc2cc(C)c3cccc(C)c3n2)o1` stands “inactive”; under `Nc1ccc(S(=O)(=O)N2CCOCC2)cc1`, “inactive”.
`COc1ccc(/C=C/c2nnc(NC(=O)CSc3ccc(Cl)cc3)s2)cc1`: the compound was classed as inactive.
Under `CCCc1cc(-c2nc(N)ncc2-c2ccc3c(c2)OCCCO3)c(O)cc1OC` stands “inactive”; under `CCN(CC)S(=O)(=O)c1ccc2c(c1)-c1cc(S(=O)(=O)N(CC)CC)ccc1C2=NNC(N)=S`, “inactive”.
As to `COc1cc(/C=N/Nc2ccc(Cl)c(C(=O)O)c2)ccc1OC(=O)c1ccccc1F`, the compound was called inactive.
Regarding `CCOC(=O)CCc1cccc2c1CCC2=O`, the outcome was inactive.
For `CC(=O)c1cccc(S(=O)(=O)N2CCOCC2)c1`, the compound was called inactive.
Take `N#CCCN1CCN(S(=O)(=O)c2ccc(S(=O)(=O)N3CCOCC3)cc2)CC1`: the compound was classed as inactive.
Turning to `Nc1c(NCCN2CCOCC2)c2ccccc2oc1=O`, the call was inactive.
Under `C=CCN1CCc2c(cc(O)c(O)c2Cl)C(c2ccccc2)C1` (stereo unspecified) stands “inactive”; under `CC1(C)CC(=O)c2cc(C(=O)NC3CCSC3=O)c(=O)n(-c3ccccc3)c2C1` (stereo unspecified), “inactive”; under `O=C(CC(c1ccccc1)c1cc(Br)ccc1O)NCCN1CCOCC1` (stereo unspecified), “inactive”.
Consider `O=C(O)c1c(-c2ccccc2)c2oc3ccccc3c2[nH]c1=O`, for which the compound was classed as inactive.
Under `O=C(Nc1nnc(-c2cccc(F)c2)s1)Nc1ccccc1F` stands “inactive”.
Regarding `COc1ccc(/C=C/c2nnc(NC(=O)COc3ccc(Cl)cc3)s2)cc1`, the outcome was inactive.
The entry for `N=c1sccn1CC(=O)Nc1cc(S(=O)(=O)N2CCCC2)ccc1Cl` is “inactive”.
Take `CC(=O)Oc1ccc2cc(-c3nc(-c4ccccc4)c(C)s3)c(=O)oc2c1`: the compound was called inactive.
For `Cc1ccc(S(=O)(=O)N(C)C)cc1NC(=O)COC(=O)Cc1ccc(Br)cc1`, the result was inactive.
Consider `CC1CCc2nc(-c3cc4ccc(O)cc4oc3=O)sc2C1` (stereo unspecified), for which the call was inactive.
For the compound `N#Cc1c(Cl)cccc1N1CCC(C(N)=O)CC1`, the result was inactive.
Consider `CCOc1c(Br)cc(CNc2ccc(N3CCOCC3)cc2)cc1OC`, for which the compound was classed as inactive.

For the origin of these results see PubChem BioAssay AID2108 (National Center for Advancing Translational Sciences (NCATS), 2009).
